Source: PubChem BioAssay (NCATS)
Records with an inconclusive call do not appear. A call without a number means that no potency is given here. Activity calls are given as the source filed them. The call rests on the fitted dose curve; in most records, active means well fitted activation curve with a large enough effect; inconclusive means small, poorly fitted or top-dose-only effect; inactive means flat fitted curve, though single readings scatter. Where a SMILES comes first, the peptide text is derived from it. The star is where a group is joined. Hexanoyl = CCCCCC(=O)*

assay: Primary redox qHTS assay for identification of artifact compounds. (AID 1845223); settings: Amplex Red/HRP redox cycling with DTT, fluorescence; series mostly up to 53.8 µM
How it was run: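 Amplex Red (25 uM) and HRP (250 mU/mL) in HBSS, with compounds for 15 min, then 250 uM DTT for 30 min, room temperature, dark. Fluorescence 525/598 nm read; normalized to DMSO and 10 uM DA3003; Hill fit.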

Question: With `N[C@@H](CC(=O)Nc1ccc(Oc2cc(F)c(F)cc2Br)cc1)C(=O)O` as the compound, how does the Potency read?
Answer: inactive

Question: For `COc1cc(O[C@@H]2O[C@H](CO[C@H]3OC[C@](O)(CO)[C@H]3O)[C@@H](O)[C@H](O)[C@H]2O)cc(OC)c1O`, which Potency is on record?
Answer: inactive

Question: With `Cc1ccc(-c2c(-c3nn(C)c4ncnc(N5CCC(N6CCCCC6)C5)c34)cnn2C)cc1` (stereo unspecified) as the compound, how does the Potency read?
Answer: inactive

Question: With `CCCCCC(=O)N1CCC[C@H]1C(=O)N[C@@H](Cc1ccc(O)cc1)C(=O)OC` (Hexanoyl-Pro-Tyr-OMe) as the compound, how does the Potency read?
Answer: inactive

Question: With `C=CCc1cc(OC)c(OC(C)C(O)c2ccc(O)c(OC)c2)c(OC)c1` (stereo unspecified) as the compound, how does the Potency read?
Answer: inactive

Question: With `C=C1C(O)CC2C(C(=O)O)=COC(O[C@@H]3O[C@H](COC(=O)c4ccc(O)cc4)[C@@H](O)[C@H](O)[C@H]3O)C12` (stereo partly specified) as the compound, how does the Potency read?
Answer: inactive

Question: For `CC1(C)CC=C(c2cnc3ccccc3c2)c2cc(C(=O)Nc3ccc(C(=O)O)cc3)ccc21`, which Potency is on record?
Answer: inactive

Question: Which Potency does the source give for `CC1=C2C(=O)C=C(CO)C2[C@H]2OC(=O)[C@H](C)[C@@H]2[C@@H](OC(=O)Cc2ccc(O)cc2)C1` (stereo partly specified) here?
Answer: inactive

Question: For `COc1c(O[C@@H]2O[C@H](CO)[C@@H](O)[C@H](O)[C@H]2O)c(CCC(=O)O)cc2ccoc12`, which Potency is on record?
Answer: inactive

Question: Which Potency does the source give for `CC1CC(=O)C2C(O)(C1)CC(O)C13OC1c1c(O)cccc1C(=O)C23O` (stereo unspecified) here?
Answer: inactive

Question: With `CSCC1OC(n2cnc3c(N)ncnc32)C(O)C1O` (stereo unspecified) as the compound, how does the Potency read?
Answer: inactive

Question: Which Potency does the source give for `C=CC1(C)CC=C2C(CCC3C(C)(C(=O)O)CCCC23C)C1` (stereo unspecified) here?
Answer: inactive

Question: Which Potency does the source give for `Oc1ccc(CC2NCCc3cc(O)c(O)cc32)cc1` (stereo unspecified) here?
Answer: inactive

Question: For `C=C(CCO[C@@H]1O[C@H](CO)[C@@H](O)[C@H](O)[C@H]1O)C(=O)O`, which Potency is on record?
Answer: inactive

Question: For `C/C=C1\[C@H](O[C@@H]2O[C@H](CO)[C@@H](O)[C@H](O)[C@H]2O)OC=C(C(=O)O)[C@H]1CC(=O)OCCc1ccc(O)cc1`, which Potency is on record?
Answer: inactive

Question: Which Potency does the source give for `CCCCC(=O)N1c2ccccc2NC2=C(C(=O)CCC2)C1c1ccccc1Cl` (stereo unspecified) here?
Answer: inactive
